Here are results for 15 compounds from PubChem BioAssay (NCI).

Holding throughout (experiment): NCI-60 one-dose screen, 48 h (100 = growth as untreated, 0 = no growth, -100 = all killed)
Conditions in all cases: 10 µM unless noted

The subject of assay [1] is NCI-H23 lung.
Assay [2] concerns NCI-H226 lung.
Assay [3] concerns NCI-H322M lung.
Assay [4] concerns HOP-62 NSCLC.
Assay [5] has as its system NCI-H460 lung.
Assay [6] has as its system HOP-92 NSCLC.
Assay [7] deals with NCI-H522 lung.
The subject of assay [8] is 786-0 renal.
Assay [9] deals with A549/ATCC NSCLC.
Assay [10] relates to COLO 205 colon.

Compounds without any hit were thinned out: in the full panel of roughly 83,000, 20% have a hit.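 Note: values are percent growth. 100 is the growth of untreated cells, values between 100 and 0 indicate rising inhibition; between -100 and 0 indicates cell death.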 A number with no mark means an inactive call. Calls of active or inactive are those of the source. How the source made its calls: active means growth percent below 10; inactive means the rest.

`C=C(C)[C@@H]1CC[C@@]2(C(=O)O)CC[C@]3(C)C(CCC4[C@@]5(C)CCC(OS(=O)(=O)c6ccccc6)C(C)(C)C5CC[C@]43C)C12` (some centres not stated): the growth in assay [1] is 37.2%; in [2], 69.2%; in assay [3], 73.6%; in [4], 57.4%; in [5], 42.3%; in assay [6], 51%. Besides, the growth in assay [7] is 32.5%; in assay [8] it was 56.5%.

With `COc1ccc(-c2cncnc2N)cc1OC`, the growth in [1] was 108%; in [2], 107%; in assay [3] it was 114%; in assay [4] it was -100% (active); in assay [5] it was 98.6%; in assay [6] it was 85.2%. In addition, the figures for the growth in assay [7] and in [8] were 105% and 107%, respectively.

On to `CCOC(=O)c1sc2ccc(NCc3nc[nH]c3C)cc2c1NC(=O)c1cc(OC)c(OC)c(OC)c1`, for which the growth in [1] is 85.7%; in [2] it was 84.3%; in assay [3] it was 91%; in assay [4] it was 93.9%; in assay [5] it was 92.6%; in assay [6], 75.1%. For the same compound, the growth in assay [7] and in assay [8] was 84.8% throughout.

With `O=C(NCCOCCOCCNc1cccc2c1C(=O)N(C1CCCNC1=O)C2=O)c1cc2c(o1)C(=O)c1ccccc1C2=O` (configuration not stated), the growth was -42.8% (active) in assay [1]; -79.8% (active) in [2]; -62.1% (active) in [3]; -65.2% (active) in assay [4]; -70.7% (active) in assay [5]; 22.2% in assay [6]. The growth in assay [7] is -52.7% (active); in assay [8], 3.9% (active).

As to `CCOC(=O)c1c(C)nc2c(c1N)/C(=C/c1cc(OC)c(OC)c(OC)c1)C(=O)N2c1ccc(OC)cc1`, the growth in assay [1] is 78.8%; in [2], 86.7%; in assay [3], 88.4%; in [4], 128%; in [5], 48.5%; in assay [6], 40.7%. The growth was 50.4% in assay [7] and 44.5% in [8].

With `CCCCN(CCCC)CCCn1c(=O)c2sc3ncccc3c2n2nnc(-c3ccccc3)c12`, the growth is 101% in assay [1]; 105% in [2]; 103% in assay [3]; 105% in [4]; 105% in assay [5]; 74.8% in [6]. In addition, the figures for the growth in assay [7] and in assay [8] were 89.5% and 108%, respectively.

For `CSc1ncc(C)c(Nc2ccc(Cl)cc2)n1`, the growth in [1] is 99.6%; in assay [2] it was 104%; in assay [3], 106%; in [4] it was 111%; in assay [5], 103%; in assay [6], 73.6%. In addition, the growth in assay [7] is 80.1%; in assay [8] it was 91.9%.

Regarding `COc1ccc(N=c2nc3sc4cc(Cl)ccc4n3c(N)c2C#N)cc1`, the growth is 66.5% in [1]; 24.4% in assay [2]; 93.4% in assay [3]; 102% in assay [4]; 102% in [5]; 88.4% in assay [6]. Moreover, the growth was 88.6% in [7] and 22.1% in [8].

As for `COc1ccc(-n2nnc(C(=O)NCCc3c[nH]c4ccc(F)cc34)c2C)cc1`, the growth in assay [1] is 98.5%; in assay [2] it was 97.9%; in [3], 101%; in assay [4] it was 86.5%; in assay [5] it was 100%; in assay [6] it was 87.6%. Also, the growth was 76.1% in assay [7], 82% in assay [9], 99.6% in assay [8] and 111% in assay [10].

As to `Cc1cc2c(F)c(Oc3ncnc(Nc4ccc(N5C[C@@H](C)N[C@@H](C)C5)cc4)c3C#N)cc(F)c2[nH]1`, the growth in assay [1] was 75%; in [2], 74.1%; in [3], 47.9%; in [4], 75.8%; in assay [5], 6.38% (active); in assay [6], 89.1%. The growth was -21.8% (active) in [7], 13.7% in [9] and -56.5% (active) in [10].

With `Cc1nc(Nc2cccc(NC(=O)Nc3ccc(Cl)cc3)c2)c2ccccc2n1`, the growth is 96% in [1]; 90.4% in assay [2]; 89.7% in assay [3]; 107% in assay [4]; 70.5% in assay [5]; 90.7% in assay [6]. Besides, the growth in [7] is 68.6%; in [9] it was 91.6%; in assay [8] it was 96.1%; in assay [10], 103%.

Take `CCCCn1c(=O)[nH]c(N)c(C(c2ccc(F)cc2)c2c(N)[nH]c(=O)n(CCCC)c2=O)c1=O`: the growth in assay [1] is 77.5%; in assay [2], 77.7%; in [3] it was 74.8%; in assay [4], 77.4%; in [5], 51.6%; in assay [6], 82.4%. Also, the growth in assay [7] is 51.6%; in assay [9] it was 69%; in assay [10], 59.9%.

Regarding `Cc1cc(=O)c2cc3nc(-c4cccnc4)oc3c(Br)c2o1`, the growth is 90% in [1]; 116% in assay [2]; 109% in assay [3]; 101% in [4]; 104% in assay [5]; 92% in assay [6]. Also, the growth is 62.9% in assay [7] and 96.8% in [8].

Take `Cc1nc2ccccc2c(/C=C/c2ccc(Cl)cc2)c1C(=O)/C=C/c1ccc(Cl)cc1`: the growth in assay [1] is -19.7% (active); in assay [2] it was -40.6% (active); in assay [3], 5.27% (active); in [4], -7.32% (active); in [5], -76.3% (active); in [6], -59.9% (active). Also, the growth was -14.6% (active) in assay [7], 56.9% in assay [9] and -24.5% (active) in assay [10].

`CCNCCNc1cc(-c2ccc(Cl)cc2)c(C#N)c2nc3ccccc3n12`: the growth is 44.7% in assay [1]; 56% in assay [2]; 2.72% (active) in assay [3]; 1.55% (active) in assay [4]; -55.1% (active) in assay [5]; 53.9% in assay [6]. Moreover, the growth in assay [7] was -41.7% (active); in assay [8], -57.9% (active).
